Screening data as filed in PubChem.
Shown are actives, neighbours in structure and some others; about 6.1% of the full set was active somewhere.
D1 antag = Antagonist of Human D 1 Dopamine Receptor: qHTS; D(1A) dopamine receptor (Homo sapiens), P21728; HEK293 TREx D1 cells, calcium flux, dopamine EC80; hits give low values; activity change, negative = inhibition, % at 10 µM; 3.2% of 360,000 active; AID 504652, 2011; in the data active = activity change below about -30%; note: % is set by controls: 0 for no effect and ±100 for the full control effect
Target sequence (P21728 whole entry, looked up): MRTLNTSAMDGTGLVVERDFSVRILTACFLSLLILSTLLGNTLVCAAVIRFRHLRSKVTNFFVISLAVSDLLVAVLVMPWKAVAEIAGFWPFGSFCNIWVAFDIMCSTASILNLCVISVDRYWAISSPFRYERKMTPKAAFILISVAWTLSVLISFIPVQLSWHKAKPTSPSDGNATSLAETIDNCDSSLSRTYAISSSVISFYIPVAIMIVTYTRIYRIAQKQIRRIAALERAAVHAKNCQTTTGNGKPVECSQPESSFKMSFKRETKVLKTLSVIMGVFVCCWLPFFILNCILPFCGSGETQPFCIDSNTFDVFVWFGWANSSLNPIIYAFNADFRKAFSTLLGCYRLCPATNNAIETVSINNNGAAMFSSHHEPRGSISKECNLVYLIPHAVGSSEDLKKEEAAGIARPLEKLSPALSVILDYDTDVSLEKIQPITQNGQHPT
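Kinetic fluorescence of a calcium dye serves as the read-out. D1-expressing Hek293 Trex cells, induced overnight at 30 C, are exposed to compound for 180 s before an EC80 dopamine addition, then read 180 s further.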
D1 agonist = Allosteric Agonists of the Human D1 Dopamine Receptor: qHTS; 1% of 360,000 active; HEK293 T-REx D1 cells, calcium flux, agonist mode; activation, % at 2 µM; D(1A) dopamine receptor (Homo sapiens), P21728; AID 504660, 2011; in the data active = activation above about 30%; note: 0% is about no effect
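Tetracycline-induced HEK293 TREx D1 cells, force-coupled to calcium signalling, were dye-loaded with a no-wash calcium kit. Compound was pin-added after a 10 s baseline. Fluorescence was read kinetically at 1 cycle/s for 180 s, with calcium rises flagged as agonism.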
D1 potentiator = Potentiators of Human D1 Dopamine Receptor: qHTS; D(1A) dopamine receptor (Homo sapiens), P21728; HEK293 TREx D1 cells, calcium flux, dopamine EC20 potentiation; potentiation, % at 10 µM; 0.036% of 360,000 active; AID 504651, 2011; in the data active = potentiation above about 30%; note: 0% is about no effect
D3 antag = qHTS of D3 Dopamine Receptor Antagonist: qHTS. D(3) dopamine receptor (Homo sapiens), P35462. D3R cells, DiscoveRx beta-arrestin luminescence, antagonist mode; hits give low values. max response, negative = inhibition, %. 2.5% of 360,000 active; in the data active = max response below about -50%; inconclusive = no clear call, values can overlap the other calls; note: % is set by controls: 0 for no effect and ±100 for the full control effect
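Cells expressing the human receptor were seeded at 1500 cells/well, incubated overnight at 37 degrees C in 5% CO2, then exposed to library compounds with dopamine controls for 90 minutes at 37 degrees C before luminescent detection.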
D3 ag = qHTS of D3 Dopamine Receptor Agonist: qHTS; D3R DiscoveRx beta-arrestin cells, luminescence, 90 min; AID 652048, 2013; 0.58% of 410,000 active; D(3) dopamine receptor (Homo sapiens), P35462; max activation, %; in the data active = max activation above about 30%; note: 0% is about no effect
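Cells at 1500/well, incubated overnight, then treated with pinned compounds (dopamine as control) for 90 min at 37 degrees C. DiscoveRx reagent added for 30 - 60 minutes at room temperature; luminescence read.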
Numbers without * were called inactive; ? = inconclusive; · = not tested or not shown.

SMILES	D1 antag	D1 agonist	D1 potentiator	D3 antag	D3 ag
S=C(NCCCc1ccccc1)NC1CCCCC1	-1	32*	-5	?	-17
COc1cccc(/C(O)=C/c2nc3ccc(C(=O)NCCc4ccc(Cl)cc4)cc3[nH]c2=O)c1	-14	15	-4	17	0
CC1CN(CCOc2ccccc2C(C)C)CC(C)O1 (stereo not given)	-13	1	-2	-69*	-26
COc1ccccc1NC(=O)C1=C(C)Nc2nc(SC)nn2C1c1ccccc1Cl (stereo not given)	-8	1	-4	·	6
CCC(C(=O)Nc1c(C)cccc1C)n1c(-c2ccc(-c3ccccc3)cc2)nc2ccccc21 (stereo not given)	·	·	·	-25	71*
CCC1Sc2ccccc2N(CC(=O)NC2CC2)C1=O (stereo not given)	-74*	-1	-6	13	3
COc1ccc(N(S(=O)(=O)c2ccccc2)S(=O)(=O)c2ccccc2)c(N)c1	-9	-2	-5	0	10
COc1ccc(/C=C/C(=O)OCC(=O)c2ccc(S(=O)(=O)N3CCCCC3)cc2)cc1OC	-55*	5	-7	-2	4
CCOC(=O)N(O)c1ccc(C=Cc2ccccc2)cc1	·	·	·	7	1
COC(=O)c1ccccc1NC(=O)c1nc(S(=O)(=O)Cc2ccccc2)ncc1Cl	-19	2	-1	-77*	-1
O=C(Cc1ccccc1)Nc1ccccc1C(=O)N1CCN(c2ccccc2)CC1	9	2	15	-8	-2
COc1ccc(O)c(C(=O)/C=C/c2cc3ccccc3o2)c1	-6	1	1	-62*	-2
CCN1CCCC1CNC(=O)c1cc2c(-c3ccc(Cl)cc3)nn(C)c2s1 (stereo not given)	-9	1	-2	?	-10
COc1ccc(NC(=O)CN2CCN(c3ccccc3C)CC2)cc1	3	4	0	-26	-14
COc1ccc(Cl)cc1NC(=O)C[n+]1cccc(C)c1	10	2	-4	42	-8
CSc1nc(-c2ccccc2)nc(N2CCN(C)CC2)c1C(C)=O	9	2	-4	-55*	-23
CCc1cc(C(=O)c2ccc(Br)cc2)c(NC(=O)CN(CC)CC)s1	4	7	7	-62*	2
COc1ccc(-c2csc(NC(=O)c3ccccc3NS(=O)(=O)c3ccc(C)cc3)n2)cc1	-40*	9	-9	6	8
COc1ccc(C(=O)CC(=O)c2ccc(F)cc2)cc1	·	·	·	-4	-15
O=C(Cn1nc(C(F)(F)F)c2c1CCCC2)NC1CCCC1	·	·	·	-55*	-5
CC(C)(C)OC(=O)N1CCC(c2c(C(=O)NCc3ccco3)cnn2-c2ccc(F)cc2F)CC1	-9	0	-1	·	1
Cc1ccc2nc(N3CCC(C(=O)N4CCN(c5cccc(Cl)c5)CC4)CC3)[nH]c2c1	-11	43*	-2	·	-13
CCOc1ccc(NC(=O)C(C)Sc2nc3ncccc3o2)cc1 (stereo not given)	16	1	-2	·	0
CCNC(=O)C1(C)CCCN(C(=O)c2ccc(F)c(C)c2)C1 (stereo not given)	·	·	·	0	-4
CCOc1c(Cl)cc(C(=O)N(Cc2ccc(N(C)C)cc2)Cc2ccco2)cc1Cl	-16	2	0	·	-5
SMILES	D1 antag	D1 agonist	D1 potentiator	D3 antag	D3 ag
COc1cccc(-n2cnc3sc(C)cc3c2=O)c1	18	1	6	-1	0
CCCCn1c(NCc2ccccc2NS(=O)(=O)c2ccc(C)cc2)nc2ccccc21	-32*	4	-13	-29	-10
CN1CCN(CCCN2c3ccccc3Sc3ccccc32)CC1	·	·	·	·	-26
COc1cc(/C=N/n2c(-c3cc(C)[nH]n3)n[nH]c2=S)ccc1O	6	1	-3	?	10
CN1C(=O)CC(C(=O)Nc2ccc(C(=O)O)cc2)SC1=Nc1ccc(Cl)cc1 (stereo not given)	0	0	-1	·	8
C/C(=N\Nc1ncnc2sc(C)c(C)c12)c1ccccn1	6	281*	7	14	26
S=c1[nH]nc(-c2ccco2)n1/N=C/c1cccc(Cl)c1Cl	-8	1	-9	1	3
O=C1c2cc(F)ccc2OC2(CCNCC2)C12CC(c1ccccc1)=NO2 (stereo not given)	-13	43*	-3	25	-14
O=S(=O)(c1ccc(Cl)s1)N1CCN(C/C=C/c2ccccc2)CC1	-2	11	1	-82*	1
COc1ccc(S(=O)(=O)N2CCN(CC(=O)Nc3cccc(OC)c3)CC2)cc1	-5	0	2	-11	-4
COc1ccc(C2=CC(=O)C[C@H](c3ccc(OC)c(OC)c3)C2)cc1	·	2	-6	17	15
COc1cccc(NC(=O)COc2ccc(Br)c(C)c2)c1	-37*	2	-5	2	-3
CCOc1nc(NC(=O)NS(=O)(=O)Oc2ccccc2)nc(-c2ccccc2)n1	5	0	-3	·	2
Cc1ccc(OCCCC(=O)Nc2ccc(Br)cc2)cc1	-67*	5	-13	1	4
CCOC(=O)C1=CCN(S(=O)(=O)c2ccc(C)cc2)C1c1ccc(Cl)cc1 (stereo not given)	·	·	·	24	5
CCN(CC)S(=O)(=O)c1ccc(Oc2ccc(S(=O)(=O)N(CC)CC)cc2)cc1	-26	31*	-5	26	2
